From the supplement of paper PMC10646978
± gives the standard deviation.

What was measured:
Conditions in all cases: modulator concentration 10 µM
[1] = test system: RAW-Dual (murine macrophage reporter line); experiment: NF-kB reporter (SEAP) activity fold change vs agonist alone; higher = enhanced NF-kB activity
Method in brief: (§1)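 RAW-Dual murine macrophage reporter cells were seeded at 50 000 per well in 384-well plates and pre-incubated 1 hour at 37 °C with compound pin-transferred to 10 μM final. After 1 hour, a PRR agonist was added and cells incubated overnight. Supernatant NF-κB (SEAP, QUANTI-Blue, 620 nm absorbance) and IRF (Lucia luciferase, QUANTI-Luc, luminescence) signals were divided by the mean agonist-only control on the same plate to give fold change. Two replicate plates were averaged, with errors by propagation.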

[2] = test system: RAW-Dual (murine macrophage reporter line); experiment: IRF reporter (Lucia luciferase) activity fold change vs agonist alone; higher = enhanced IRF activity
Method in brief: as §1

[3] = test system: RAW-Dual (murine macrophage reporter line); experiment: viability score (confluency relative to resting cells, overnight) (fraction); higher = more viable, active = viable (0.7 or more)
Method in brief: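 Two confluency masks, generated with IncuCyte software over all imaged wells, were applied to IncuCyte images of RAW-Dual macrophages. The cells, in 384-well plates, had been exposed overnight to 10 μM final compound. The viability score is confluency as a fraction of resting cells, and a compound met the cutoff only with both masks above 70% of resting cells.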

[4] = agonist: CpG ODN 1826 0.5 ug/mL

Row | SMILES | NF-kB reporter [1, 4] | NF-kB reporter ([1]; agonist: LPS 0.1 ug/mL) | NF-kB reporter ([1]; agonist: MPLA […]) | IRF reporter ([2]; agonist: 3'3'-cGAMP 10 ug/mL) | IRF reporter ([2]; agonist: LPS 0.1 ug/mL) | IRF reporter ([2]; agonist: MPLA […]) | viability score [3]
1 | O=C(NCC1(O)CCc2ccccc2C1)Nc1ccccc1C(F)(F)F (configuration not stated) | 0.914 ± 0.18 | 1.02 ± 0.11 | 1.18 ± 0.074 | 0.973 ± 0.05 | 1.17 ± 0.2 | 1.31 ± 0.42 | 0.908 (active)
2 | CN(C)c1nc(CNS(C)(=O)=O)nc(N2CCOCC2)n1 | 0.908 ± 0.047 | 0.916 ± 0.091 | 1.02 ± 0.071 | 1.08 ± 0.049 | 1.07 ± 0.18 | 1.14 ± 0.38 | 1.02 (active)
3 | Cc1oncc1CNC(=O)c1ccc(C(C)(C)C)cc1 | 1.18 ± 0.089 | 1.1 ± 0.083 | 1.07 ± 0.049 | 0.779 ± 0.039 | 1.01 ± 0.05 | 1.02 ± 0.099 | 0.996 (active)
4 | CCOc1ccc(-c2ccc(=O)n(CCNS(=O)(=O)CCc3ccccc3)n2)cc1 | 1.08 ± 0.081 | 1.22 ± 0.13 | 1.06 ± 0.083 | 1.2 ± 0.078 | 0.984 ± 0.07 | 1.3 ± 0.27 | 0.995 (active)
5 | CC(=NOCCCl)C(C)=NOCCCl | 0.946 ± 0.078 | 1.05 ± 0.13 | 1.21 ± 0.042 | 0.909 ± 0.15 | 1.07 ± 0.045 | 1.59 ± 0.2 | 0.585 (inactive)
6 | CCCc1nn(C)c2c(=O)[nH]c(-c3cc(S(=O)(=O)N4CCN(C)CC4)ccc3OCC)nc12 | 0.951 ± 0.23 | 1.03 ± 0.07 | 1 ± 0.068 | 0.928 ± 0.036 | 1.25 ± 0.16 | 1.37 ± 0.22 | 0.986 (active)
7 | Cc1n[nH]c(C)c1CCC(=O)NC1CCC(F)(F)CC1 | 0.921 ± 0.068 | 1.04 ± 0.12 | 0.879 ± 0.048 | 0.955 ± 0.062 | 1.18 ± 0.094 | 1.03 ± 0.28 | 1.02 (active)
8 | CN(C)CCOC(c1ccc(Cl)cc1)c1ccccn1.O=C(O)/C=C\C(=O)O (configuration not stated) | 0.87 ± 0.12 | 1.14 ± 0.19 | 0.954 ± 0.073 | 0.752 ± 0.03 | 1.36 ± 0.27 | 1.15 ± 0.12 | 1 (active)
9 | Cc1ccc(-n2c(C)cc(C=NNC(=O)CN3CCOCC3)c2C)c(C)c1 | 0.928 ± 0.084 | 1.11 ± 0.1 | 1.09 ± 0.097 | 0.822 ± 0.024 | 1.09 ± 0.19 | 1.07 ± 0.082 | 1 (active)
10 | NC(CO)(CO)CO | 1.16 ± 0.24 | 1.1 ± 0.22 | 1.01 ± 0.11 | 0.964 ± 0.11 | 1.19 ± 0.12 | 0.966 ± 0.15 | 1 (active)
11 | CN(C)c1ccc(O)c2c1C[C@H]1C[C@H]3[C@H](N(C)C)C(O)=C(C(N)=O)C(=O)[C@@]3(O)C(O)=C1C2=O.Cl | 0.96 ± 0.072 | 0.927 ± 0.052 | 0.959 ± 0.03 | 1.36 ± 0.37 | 1.04 ± 0.14 | 1.09 ± 0.17 | 0.999 (active)
12 | O=C(CCC1CCCC1)Nc1cccc(Cl)c1 | 0.771 ± 0.061 | 0.906 ± 0.1 | 1.15 ± 0.1 | 0.943 ± 0.046 | 1.63 ± 0.11 | 1.87 ± 0.16 | 1 (active)
13 | COc1ccc(C2Sc3ccccc3N(CCN(C)C)C(=O)C2OC(C)=O)cc1.Cl (configuration not stated) | 1.01 ± 0.29 | 1 ± 0.05 | 1.08 ± 0.092 | 0.966 ± 0.033 | 1.15 ± 0.15 | 1.2 ± 0.12 | 0.992 (active)
14 | O=C(C=Cc1ccc(O)cc1)c1ccc(O)cc1O | 1.33 ± 0.36 | 1.09 ± 0.054 | 1.74 ± 0.12 | 0.305 ± 0.012 | 0.966 ± 0.1 | 0.81 ± 0.13 | 0.979 (active)
15 | O=c1[nH]c(=O)n([C@H]2C[C@H](O)[C@@H](CO)O2)cc1I | 1.11 ± 0.15 | 0.928 ± 0.058 | 0.992 ± 0.044 | 1.04 ± 0.068 | 0.992 ± 0.069 | 0.967 ± 0.15 | 0.998 (active)
16 | CN(C)C=C1C(=O)N(c2nc3ccccc3s2)N=C1CSc1ccc(Cl)cc1 | 0.945 ± 0.078 | 1.02 ± 0.067 | 0.916 ± 0.058 | 0.843 ± 0.029 | 1.42 ± 0.12 | 1.15 ± 0.073 | 1.01 (active)
17 | CCn1c(=O)c2c(nc(/C=C/c3ccc(OC)c(OC)c3)n2C)n(CC)c1=O | 1.56 ± 0.31 | 1.27 ± 0.33 | 1.14 ± 0.094 | 0.721 ± 0.044 | 1.21 ± 0.27 | 1.32 ± 0.26 | 0.986 (active)
18 | C#Cc1cccc(Nc2ncnc3cc(OC)c(OCCCCCCC(=O)NO)cc23)c1 | 1.12 ± 0.058 | 1.45 ± 0.11 | 2.44 ± 0.12 | 0.563 ± 0.034 | 0.43 ± 0.029 | 0.581 ± 0.068 | 0.973 (active)
19 | O=C(CN1CCN(c2ccccc2F)C1=O)N1CCCC(Oc2cnccn2)C1 (configuration not stated) | 0.831 ± 0.039 | 0.931 ± 0.075 | 1.08 ± 0.062 | 1.02 ± 0.053 | 1.26 ± 0.27 | 1.37 ± 0.47 | 0.965 (active)
20 | O=C(CCc1ccc(F)c(Cl)c1)NCCn1nccn1 | 1.06 ± 0.052 | 1.06 ± 0.11 | 0.972 ± 0.056 | 1 ± 0.068 | 1.21 ± 0.076 | 1.06 ± 0.087 | 0.992 (active)
21 | Cl.O[C@@H](c1cc(C(F)(F)F)nc2c(C(F)(F)F)cccc12)[C@H]1CCCCN1 | 0.671 ± 0.091 | 0.59 ± 0.044 | 1.05 ± 0.071 | 0.504 ± 0.066 | 1.04 ± 0.096 | 2.25 ± 0.17 | 0.137 (inactive)
22 | O=C1c2ccccc2-c2nc3ccccc3n21 | 0.969 ± 0.17 | 1.24 ± 0.11 | 1.14 ± 0.12 | 0.983 ± 0.033 | 1.05 ± 0.21 | 1.28 ± 0.16 | 0.856 (active)
23 | CCOC(=O)C1=C(C)NC(C)=C(C(=O)OCC)C1c1cccs1 | 0.836 ± 0.23 | 0.998 ± 0.089 | 0.965 ± 0.12 | 0.929 ± 0.071 | 1.09 ± 0.3 | 1.08 ± 0.25 | 0.978 (active)
24 | CC1=NN(c2ccc(S(N)(=O)=O)cc2)C(=O)C1=Cc1ccc(C)s1 | 1.09 ± 0.074 | 1.08 ± 0.072 | 1.33 ± 0.14 | 0.868 ± 0.033 | 1.86 ± 0.15 | 1.54 ± 0.14 | 0.981 (active)
25 | O=c1c(-c2ccc(O)cc2)coc2cc(O)cc(O)c12 | 1.54 ± 0.4 | 1.01 ± 0.26 | 1.2 ± 0.079 | 0.625 ± 0.02 | 0.76 ± 0.29 | 0.842 ± 0.1 | 0.945 (active)
26 | Cc1ccc(C2(c3ccc(C)cc3)CC2C(=O)Nc2ccccc2)cc1 (configuration not stated) | 0.728 ± 0.079 | 0.905 ± 0.12 | 1.51 ± 0.071 | 0.541 ± 0.031 | 0.835 ± 0.12 | 0.654 ± 0.12 | 0.992 (active)
